# Out of some 2,300 compounds screened, about 1,000 (43%) were called active. The rule behind the calls is not given here. The set was probably picked from earlier hits. The list shows a part of the results. Measured potencies and affinities stand elsewhere.
# Experiment: PhoP regulon inhibitor project modified counter assay, GFP fluorescence readout, dose response (AID 1985)
# Conditions: S. Typhi, 4 h; series mostly up to 150 µM
row,Compound,outcome
1,O=C(OCc1nc2ccccc2s1)c1ccco1,inactive
2,O=C(O)CC/C(=C\c1ccccc1[N+](=O)[O-])c1nc2ccccc2s1,inactive
3,O=C1CCCC(=O)N1c1ccc(N2CCOCC2)c([N+](=O)[O-])c1,inactive
4,CCn1cc(C(=O)NCCc2ccccc2)c(=O)c2cc(F)c(N3CCN(C)CC3)cc21,inactive
5,CN(C)CCN1C(=O)C(O)=C(C(=O)c2cc3ccccc3o2)C1c1ccccn1 (stereo unspecified),inactive
6,O=C(Cn1nc(Cc2ccncc2)c2ccccc2c1=O)Nc1cccnc1Cl,inactive
7,COc1ccc(N(CCCN2C(=O)c3cccc4cccc(c34)C2=O)C(=O)c2cccnc2)cc1,inactive
8,O=C(NCc1ccc2c(c1)OCO2)c1ccc2c(c1)C(=O)N(Cc1cccnc1)C2=O,inactive
9,O=C(c1ccco1)N1CCCN(Cc2nc(-c3ccc4c(c3)OCO4)no2)CC1,inactive
10,C1CCC(n2nnnc2CN2CCN(C3CCCC3)CC2)CC1,inactive
11,CCN(CC)CCOC(=O)c1ccc(N/C=C(/C#N)c2nc(-c3ccc(OC)c(OC)c3)cs2)cc1,inactive
12,Cc1ccc(-n2ncc3c(=O)[nH]cnc32)c(C)c1,inactive
13,N/C(=N\OC(=O)N1CCOCC1)c1ccccc1,inactive
14,O=C(Nc1cccc(OCC(=O)N2CCOCC2)c1)c1cccc([N+](=O)[O-])c1,inactive
15,O=C1c2ccccc2C(=O)C1(CO)c1ccc(OC(F)F)cc1,inactive
16,Cc1nnc(SCC(=O)Nc2cc(S(=O)(=O)N3CCCC3)ccc2Cl)s1,inactive
17,COc1ccc(C)cc1S(=O)(=O)N1CCCC(C(=O)NCC2CCCO2)C1 (stereo unspecified),inactive
18,COC(=O)C1=C(C(=O)OC)SC(=C2C(=S)C(C)(C)N(C(=O)C3CC3)c3ccccc32)S1,inactive
19,O=C(NCC1CC1)Nc1cccs1,inactive
20,CC(C)(C)NC(=O)NC(=O)COC(=O)CCC1CCCC1,inactive
21,Cc1c(C(=O)O)oc2c3c(ccc12)OCCO3,inactive
22,c1ccc(CNc2nc(N3CCN(Cc4ccccc4)CC3)nc3ccccc23)cc1,inactive
23,CC(Nc1nc(N2CCCCC2)nc2ccccc12)c1ccccc1 (stereo unspecified),inactive
24,COc1ccc(N2CCN(C(CNC(=O)c3ccc4c(c3)OCO4)c3ccco3)CC2)cc1 (stereo unspecified),inactive

row,Compound,outcome
1,COc1ccc(C(CC(=O)O)NC(=O)C2CCCCC2)cc1 (stereo unspecified),inactive
2,CCCOc1ccc(-c2cn3ccccc3n2)cc1,inactive
3,COC(=O)c1ccc(NC(=O)c2ccccc2N(C)S(=O)(=O)c2ccccc2)cc1,inactive
4,Cc1cccc(N2CCN(C(=O)CCN3C(=S)NC(C)(C)CC3C)CC2)c1C (stereo unspecified),inactive
5,CC(C)OCCCn1c(=S)[nH]c2cc3c(cc2c1=O)OCO3,inactive
6,O=C(NCc1ccccn1)c1nc(Cn2ccc([N+](=O)[O-])n2)no1,inactive
7,CC(C)c1ccc(N(C(=O)C(F)(F)F)C(C(=O)NC2CCCCC2)c2ccncc2)cc1 (stereo unspecified),inactive
8,O=C(CN1CCCC1)Nc1ccc(-c2nc3cc(NC(=O)CN4CCCC4)ccc3o2)cc1,inactive
9,CC(=O)c1c(N2CCN(c3cccc(Cl)c3)CC2)nc(=S)n(-c2ccccc2)c1C,inactive
10,COc1cccc(NC(=O)CSc2nncn2-c2ccccn2)c1,inactive
11,COc1ccc(Nc2nc(-c3ccccc3)nc3ccccc23)cc1S(=O)(=O)N1CCOCC1,inactive
12,COc1ccc(OC)c(CCNC(=O)CS(=O)(=O)Cc2nc(-c3ccccc3C)oc2C)c1,inactive
13,COC(=O)c1ccc(Cn2c(O)c(N=NC(N)=S)c3ccccc32)o1,inactive
14,c1ccc(CSc2ccc(-c3cccs3)nn2)nc1,inactive
15,CCc1nnc(NC(=O)c2ccc(S(C)(=O)=O)cc2)s1,inactive
16,Cc1ccc2[nH]cc(CCNC(=O)c3cccnc3)c2c1,inactive
17,COc1ccc(-c2csc(N)n2)cc1F,inactive
18,O=C(Nc1ccc(Cc2ccncc2)cc1)c1cccs1,inactive
19,CC(C)(C)n1nc2c(c1NC(=O)c1cccs1)CS(=O)C2 (stereo unspecified),inactive
20,Cc1cc(C)cc(NC(=O)CSc2nnc(CNC(=O)c3cccs3)o2)c1,inactive
21,Cc1ccc(NC(=O)OCc2cccs2)cc1,inactive
22,Nc1nc(SCC(=O)N2CCCC2)[nH]c(=O)c1NC(=O)c1cccs1,inactive
23,CCc1ccc2c(c1)CCCN2C(=O)c1ccccc1C(=O)O,inactive
24,CC1Cc2ccccc2N1S(=O)(=O)c1cccc(C(=O)N2CC(=O)Nc3ccccc32)c1 (stereo unspecified),inactive

row,Compound,outcome
1,Cc1noc(C)c1CCC(=O)N1CCCC(CCC(=O)NCc2ccc(F)c(F)c2)C1 (stereo unspecified),inactive
2,COc1ccc(NS(=O)(=O)c2cc(NC(=O)c3ccc(C)s3)ccc2N2CCOCC2)cc1,inactive
3,CCCC(=O)c1c(NC)cc(C)oc1=O,inactive
4,CCOC(=O)C1=C(O)c2ccccc2C(=O)/C1=C\c1ccc(C)cc1,inactive
5,CCOc1cc(C2NC(=O)N(C)C(C)=C2[N+](=O)[O-])ccc1OC(C)=O (stereo unspecified),inactive
6,CCc1nc(N)nc(N)c1-c1ccc(Cl)cc1,inactive
7,NCCCCCc1nnc(SCc2ccc(Cl)cc2Cl)o1,inactive
8,CCNc1nc(N)nc(Oc2ccc(OCCOc3ccc(Cl)cc3Cl)nn2)n1,inactive
9,COc1ccc(C2C(C#N)=C(N)Oc3n[nH]c(C)c32)cc1CSc1ccccn1 (stereo unspecified),inactive
10,COc1ccc(OCC(=O)Nc2ccc3c(c2)nc(CCN2CCC(C)CC2)n3C)cc1,inactive
11,COc1ccc(CCNC2CCCCC2)cc1,inactive
12,CCOC(=O)c1cccc(NC(=O)C2CCC(CNc3c(N4CCOCC4)c(=O)c3=O)CC2)c1 (stereo unspecified),inactive
13,Cc1ccc(-c2c(C)n([O-])c3c([n+]2=O)CCCC3)o1,inactive
14,O=C(CCNC(=O)c1ccco1)Nc1cccc(Br)c1,inactive
15,O=C(CSc1ccc(Cl)cc1)c1ccco1,inactive
16,c1ccc2c(c1)OC(CCCN1CCCCC1)c1ccccc1S2 (stereo unspecified),inactive
17,CSc1ccc2c(c1)N(CCC1CCCCN1C)c1ccccc1S2 (stereo unspecified),inactive
18,Cc1cc(Cl)ccc1OCCCC(=O)N1CCCc2ccccc21,inactive
19,OCCN1CCN(CCCN2c3ccccc3Sc3ccc(C(F)(F)F)cc32)CC1,inactive
20,c1ccc(-c2nc(NC3CC3)nc(-n3ccnc3)n2)cc1,inactive
21,COc1ccc(C2C(C(=O)NCc3cccnc3)c3ccccc3C(=O)N2C)cc1OC (stereo unspecified),inactive
22,N#Cc1nc(Cc2ccccc2)oc1NCCN1CCOCC1,inactive
23,c1ccc2cc3c(NCCN4CCOCC4)ccnc3cc2c1,inactive
